In PubChem BioAssay AID2283193 (EPA ToxCast):
Results filed as inconclusive are left out. Activity calls are given as the source filed them. The calls were made as follows: active = hit-call score of the fitted dose curve at least 0.9, where 1 is the maximum; inconclusive = response in the unintended direction; inactive = score below 0.9.

Each compound was assayed against human Protein Kinase C, zeta (PKCz), PRKCZ (gene 5590) (UniProt Q05513) (assay: NVS_ENZ_hPKCz: NovaScreen (NVS) Enzymatic Assay for human Protein Kinase C, zeta (PKCz)).
Sequence of human Protein Kinase C, zeta (PKCz), PRKCZ (gene 5590) (Q05513 whole entry, looked up): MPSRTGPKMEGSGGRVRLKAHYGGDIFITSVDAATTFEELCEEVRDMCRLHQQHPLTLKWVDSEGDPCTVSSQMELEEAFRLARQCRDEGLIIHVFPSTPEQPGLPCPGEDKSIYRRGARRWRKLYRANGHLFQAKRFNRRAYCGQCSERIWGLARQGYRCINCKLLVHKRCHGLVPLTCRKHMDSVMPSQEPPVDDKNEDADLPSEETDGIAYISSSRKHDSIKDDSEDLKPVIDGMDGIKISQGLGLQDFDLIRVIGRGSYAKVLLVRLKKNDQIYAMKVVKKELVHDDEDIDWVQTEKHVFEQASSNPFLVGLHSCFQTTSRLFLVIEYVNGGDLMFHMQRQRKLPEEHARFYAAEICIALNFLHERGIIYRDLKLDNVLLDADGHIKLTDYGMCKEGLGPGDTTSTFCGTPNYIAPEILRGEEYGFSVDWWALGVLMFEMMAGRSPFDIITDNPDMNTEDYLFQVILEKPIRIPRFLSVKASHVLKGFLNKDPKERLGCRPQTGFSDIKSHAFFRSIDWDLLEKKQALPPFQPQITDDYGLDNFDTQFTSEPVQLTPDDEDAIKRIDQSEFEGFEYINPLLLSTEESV
Description: NVS_ENZ_hPKCz is a biochemical, single-readout assay that uses extracted gene-proteins in a cell-free assay. Measurements were taken 1 hour after chemical dosing in a 384-well plate.NVS_ENZ_hPKCz is one of one assay component(s) measured or calculated from the NVS_ENZ_hPKCz assay. It is designed to make measurements of enzyme activity, a form of enzyme reporter, as detected with fluorescence intensity signals by Fluorescence and electrophoretic mobility shift technology.Data from the assay component NVS_ENZ_hPKCz was analyzed into 1 assay endpoint. This assay endpoint, NVS_ENZ_hPKCz, was analyzed in the positive analysis fitting direction relative to DMSO as the negative control and baseline of activity. Using a type of enzyme reporter, loss-of-signal activity can be used to understand changes in the enzymatic activity as they relate to the gene PRKCZ. Furthermore, this assay endpoint can be referred to as a primary readout, because this assay has produced multiple assay endpoints where this one serves a enzymatic activity function. To generalize the intended target to other relatable targets, this assay endpoint is annotated to the kinase intended target family, where the subfamily is serine/threonine kinase.
Binding assays used specific radioligands (tritiated, iodinated) with non-radioactive competitive displacement ligands in agonist or antagonist protocols (as indicated) and various reference compounds and inhibitors to titrate specific binding to receptors and transporters. Most enzyme assays (CYPs, kinases, phosphatases, proteases, HDACs) used recombinant protein and specific substrates (fluorescence mostly, some colorimetric and radioactive) and inhibitors, followed by a biochemical separation of substrate and product. All assays for the biochemical HTS were initially run in duplicate at a single concentration (10 uM for CYP450 assays and 25 uM for all others). Assay-chemical combinations meeting a pre-defined threshold (e.g., 30% inhibition and other criteria defined below) were then run in singleton concentration-response format with maximum concentration of 20 uM for CYPs and 50 uM for all others. Each assay was run with positive and negative controls, and concurrent controls on every plate. The follow-up (secondary) screen tested active chemical-pairs in concentration series, as well as a few additional assays not tested in the primary screen, some selected negative inactives, and several cases re-run in the concentration series for confirmatory purposes.
In the case of `COCC(C)N(C(=O)CCl)c1c(C)csc1C` (stereo not given), the outcome is reported as “inactive”.
`S=C1NCCN1` was tested, and the outcome was “inactive”.
With `CCOP(=S)(OCC)Oc1ccc2c(C)c(Cl)c(=O)oc2c1` the outcome was “inactive”.
In the case of `COC(=O)c1ccccc1S(=O)(=O)NC(=O)N(C)c1nc(C)nc(OC)n1`, the outcome is reported as “inactive”.
In the case of `CCCCC(CC)COC(=O)c1ccccc1C(=O)OCC(CC)CCCC` (stereo not given), the outcome is reported as “inactive”.
